Experimental data published in PubChem BioAssay (NCI).
The panel holds about 83,000 compounds, 20% with a hit somewhere; the sample as a whole holds those more often.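 Treatment: one concentration, 48 hours, 96-well format. Scoring: percent growth, with anything below 10 considered active.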 The source made the active and inactive calls.

Key:
Assay in all cases: NCI-60 one-dose screen, 48 h (100 = growth as untreated, 0 = no growth, -100 = all killed)
Details in all cases: 10 µM unless noted
SK-MEL-2 melanoma = system: SK-MEL-2 melanoma
SN12C renal = system: SN12C renal
UO-31 renal = system: UO-31 renal
TK-10 renal = system: TK-10 renal
ACHN renal = system: ACHN renal
CAKI-1 renal = system: CAKI-1 renal
A498 renal = system: A498 renal
CCRF-CEM leukemia = system: CCRF-CEM leukemia
MOLT-4 leukemia = system: MOLT-4 leukemia

Measured: growth

CCOC(=O)c1c(NCC(=O)Nc2cccc([N+](=O)[O-])c2)sc(C(C)=O)c1C
active: SK-MEL-2 melanoma -15% | UO-31 renal -12.7% | TK-10 renal -22.6% | ACHN renal -13.5% | CAKI-1 renal -30.8% | A498 renal -75.3% | CCRF-CEM leukemia 4.89% | MOLT-4 leukemia 3.1%
inactive: SN12C renal 12.6%

CC1CCN(CC(=O)Nn2c(COc3ccccc3)nc3ccccc3c2=O)CC1
inactive: SK-MEL-2 melanoma 87.2% | SN12C renal 96.3% | UO-31 renal 70.7% | TK-10 renal 125% | ACHN renal 102% | CAKI-1 renal 71.2% | A498 renal 81.8% | CCRF-CEM leukemia 89.4% | MOLT-4 leukemia 88.1%

CC(=O)Nc1ccccc1-c1nc2ccccc2s1
inactive: SK-MEL-2 melanoma 104% | SN12C renal 92.5% | UO-31 renal 89.1% | TK-10 renal 97.7% | CAKI-1 renal 95.4% | A498 renal 84.4% | CCRF-CEM leukemia 98.4% | MOLT-4 leukemia 104%

COc1cc(C(=O)c2cc(C(C)=O)c3ccc(C)cn23)cc(OC)c1OC
inactive: SK-MEL-2 melanoma 37.5% | SN12C renal 42.4% | UO-31 renal 44% | TK-10 renal 76.3% | ACHN renal 51.3% | A498 renal 38.3% | CCRF-CEM leukemia 47.1% | MOLT-4 leukemia 28.5%

CCOc1cccc(/C(N)=N/C(N)=N/c2nc3ccccc3s2)c1
inactive: SK-MEL-2 melanoma 117% | SN12C renal 53.1% | UO-31 renal 38.4% | TK-10 renal 135% | ACHN renal 48.7% | CAKI-1 renal 62.4% | A498 renal 115% | CCRF-CEM leukemia 55.8% | MOLT-4 leukemia 62.4%

Cc1ccc(/C(N)=N/C(N)=N/c2nc3ccccc3s2)cc1
inactive: SK-MEL-2 melanoma 114% | SN12C renal 60.2% | UO-31 renal 87% | TK-10 renal 136% | ACHN renal 66.8% | CAKI-1 renal 76.8% | A498 renal 121% | CCRF-CEM leukemia 78.9% | MOLT-4 leukemia 75.9%

C#CCn1cc(/C=N/Nc2nc(-c3ccc(Br)cc3)cs2)c2ccccc21
inactive: SK-MEL-2 melanoma 104% | SN12C renal 95.1% | UO-31 renal 81.4% | TK-10 renal 162% | ACHN renal 98% | CAKI-1 renal 106% | A498 renal 94.7% | CCRF-CEM leukemia 101% | MOLT-4 leukemia 101%

CN(C)S(=O)(=O)c1ccc(-c2nc(C(Cl)Cl)nc3cc(-c4ccccc4)nn23)cc1
inactive: SK-MEL-2 melanoma 112% | SN12C renal 81.1% | UO-31 renal 88.8% | TK-10 renal 101% | CAKI-1 renal 73.1% | A498 renal 106% | CCRF-CEM leukemia 77.3%

O=c1[nH][nH]c(-c2ccc(F)cc2)c1-c1nc2ccccc2s1
inactive: SK-MEL-2 melanoma 100% | SN12C renal 82% | UO-31 renal 87.3% | TK-10 renal 154% | ACHN renal 95.1% | A498 renal 67.9% | CCRF-CEM leukemia 86.6% | MOLT-4 leukemia 95.8%

Brc1ccc(-c2cc(-c3ccc4c(c3)OCCO4)n[nH]2)s1
inactive: SK-MEL-2 melanoma 55.3% | SN12C renal 54.3% | UO-31 renal 44.5% | TK-10 renal 105% | ACHN renal 47.9% | CAKI-1 renal 31.7% | A498 renal 40.3% | CCRF-CEM leukemia 18.1% | MOLT-4 leukemia 19.3%

C/C(=N/N)c1nnn(-c2ccc(Br)cc2)c1C
inactive: SK-MEL-2 melanoma 112% | SN12C renal 91% | UO-31 renal 79.7% | TK-10 renal 98.1% | ACHN renal 101% | CAKI-1 renal 91.6% | A498 renal 93.3% | CCRF-CEM leukemia 109% | MOLT-4 leukemia 93.6%

COc1ccc(C(=NNS(=O)(=O)c2ccc(C)cc2)c2ccccc2)cc1OC
inactive: SK-MEL-2 melanoma 101% | SN12C renal 98.9% | UO-31 renal 77.4% | TK-10 renal 96.6% | ACHN renal 98% | CAKI-1 renal 80.7% | A498 renal 98.3% | CCRF-CEM leukemia 102% | MOLT-4 leukemia 98.3%

CSc1ccc(/C(=N/N=C(N)N)c2ccc(F)cc2)cc1
inactive: SK-MEL-2 melanoma 48.6% | SN12C renal 36.9% | UO-31 renal 30.5% | TK-10 renal 39.1% | ACHN renal 35.8% | CAKI-1 renal 15.6%
active: A498 renal 5.39% | CCRF-CEM leukemia 5.74% | MOLT-4 leukemia -2.76%

Cc1ccc2c(n1)C(=O)C(Cl)=C(Nc1cccc(C(=O)OC(C)(C)C)c1)C2=O
inactive: SK-MEL-2 melanoma 115% | SN12C renal 94.1% | UO-31 renal 78.4% | TK-10 renal 120% | ACHN renal 77% | CAKI-1 renal 77.7% | A498 renal 66.6% | CCRF-CEM leukemia 10.6%
active: MOLT-4 leukemia 6.09%

CNC(=O)c1cc(N2CCc3cc(NC(=O)Nc4ccc(N5CCN(C)CC5)c(C(F)(F)F)c4)ccc32)ccn1
inactive: SK-MEL-2 melanoma 99.4% | SN12C renal 100% | UO-31 renal 88.7% | TK-10 renal 134% | ACHN renal 85.6% | CAKI-1 renal 79.9% | A498 renal 76.9% | MOLT-4 leukemia 17.3%
active: CCRF-CEM leukemia 5.44%

Clc1cccc(/C=N/Nc2nc(N/N=C/c3cccc(Cl)c3)nc(N3CCCCC3)n2)c1
inactive: SK-MEL-2 melanoma 86.1% | SN12C renal 92.4% | UO-31 renal 76.7% | TK-10 renal 106% | ACHN renal 101% | CAKI-1 renal 92.4% | A498 renal 92.2% | CCRF-CEM leukemia 75% | MOLT-4 leukemia 68.7%

COc1ccccc1/C=C1\Oc2ccc(O)c(O)c2C1=O
inactive: SK-MEL-2 melanoma 102% | SN12C renal 94.5% | UO-31 renal 82.1% | TK-10 renal 100% | ACHN renal 101% | CAKI-1 renal 78.4% | CCRF-CEM leukemia 75.5% | MOLT-4 leukemia 85%

Cc1ccc2c(n1)C(=O)C(Cl)=C(Nc1ccc(C)c(C)c1)C2=O
active: SN12C renal 0.141%
inactive: SK-MEL-2 melanoma 40% | UO-31 renal 44% | TK-10 renal 140% | ACHN renal 57% | CAKI-1 renal 90% | A498 renal 71.8% | CCRF-CEM leukemia 30.8% | MOLT-4 leukemia 60.1%

Cc1ccc(C(=O)CSc2nc3ccccc3c(=O)n2C)cc1
inactive: SK-MEL-2 melanoma 95.7% | SN12C renal 94.2% | UO-31 renal 56.6% | TK-10 renal 134% | ACHN renal 83.7% | CAKI-1 renal 72.7% | A498 renal 99.8% | CCRF-CEM leukemia 83.6% | MOLT-4 leukemia 88%

CCCCCN1C(=O)/C(=c2\sc3n(c2=O)C2C(NN=3)N(CC)C(=O)N2CC)c2cccc(C)c21 (stereo not given)
inactive: SK-MEL-2 melanoma 97.1% | SN12C renal 74.3% | UO-31 renal 62.7% | TK-10 renal 96.5% | ACHN renal 43.9% | CAKI-1 renal 41.3% | A498 renal 12% | CCRF-CEM leukemia 30.6%

CN1CCN(Cc2ccc(NC(=O)c3cncc(C#Cc4cnc5ccc(OC6CCOCC6)nn45)c3)cc2C(F)(F)F)CC1
active: SK-MEL-2 melanoma -90.8% | SN12C renal -78.8% | UO-31 renal -92.3% | TK-10 renal -89.6% | ACHN renal -100% | CAKI-1 renal -97% | A498 renal -92.5% | CCRF-CEM leukemia 0.551% | MOLT-4 leukemia 3.74%

CC(=O)OC[C@@]12Oc3c(cccc3-c3ccc(O)c4c3O[C@]3(COC(C)=O)C(=C4O)C(=O)C[C@H](C)[C@@H]3OC(C)=O)C(O)=C1C(=O)C[C@H](C)[C@@H]2OC(C)=O
inactive: CCRF-CEM leukemia 14.3%
active: SK-MEL-2 melanoma -20.4% | SN12C renal 7.7% | UO-31 renal 9.35% | TK-10 renal 9.84% | CAKI-1 renal 0.254% | A498 renal 1.51% | MOLT-4 leukemia 4.81%
